Source: ChEMBL document CHEMBL3988442, “University of Dundee, Small-Polar-MMV Screening Library” (2021)
The whole screen tested about 66,000 compounds, of which about 960 (1.5%) showed an effect of 50% or more. The list comes from a sample in which strong results are over-represented; it also holds similar structures and randomly drawn compounds.

System: Trypanosoma brucei
Assay: Trypanosoma brucei 72 hour study
Assay type: functional, organism-based
Parameters: scale not given: in the data most compounds retested in dose-response had high values

O=C(Cc1c(F)cccc1Cl)Nc1cc(N2CCCC2)ncn1
Percent Effect (30 µM, 30.03 µM): -1.859%

O=C(Cc1c(F)cccc1Cl)Nc1cc(N2CCOCC2)ncn1
Percent Effect (30 µM, 30.03 µM): 100.3%

O=C(Cc1ccccc1Cl)Nc1cc(N2CCCC2)ncn1
Percent Effect (30 µM, 30.03 µM): -11.61%

O=C(c1ccc(COc2ccccc2Cl)o1)N1N=CCC1(O)C(F)(F)F (configuration not stated)
Percent Effect (30.3 µM, […]): 31%

COCc1ccc(C(=O)N2CCC(Oc3ccccc3)(C(=O)O)CC2)o1
Percent Effect (30 µM, 30.03 µM): -16.4%

O=C(c1ccc(COc2ccc(Cl)cc2)o1)N1N=CCC1(O)C(F)(F)F (configuration not stated)
Percent Effect (30.3 µM, […]): 99.58%

Cc1cccc(OCc2ccc(C(=O)N3N=CCC3(O)C(F)(F)F)o2)c1 (configuration not stated)
Percent Effect (30.3 µM, […]): 67.46%

O=C(Cc1ccc(Cl)cc1)N1CCC(O)(C(F)(F)F)C1 (configuration not stated)
Percent Effect (30.3 µM, […]): -19.5%

COc1ccc(C(=O)N2CCC(Oc3cccc(C)c3)(C(=O)O)CC2)o1
Percent Effect (30 µM, 30.03 µM): -24.59%

COc1c(CNCc2ccc(C(=O)N(C)C(C)C)cc2)c(C)nn1C
Percent Effect (10 µM): -22.99%

COc1ccccc1CNCc1nn(-c2ccccc2)c2c1CCC2
Percent Effect (30 µM, 30.03 µM): 105.2%

Cc1c(CNCc2nn(-c3ccccc3)c3c2CCC3)cc(C#N)n1C
Percent Effect (30 µM, 30.03 µM): -10.92%

Cc1noc(C)c1CNCc1nn(-c2ccccc2)c2c1CCC2
Percent Effect (30 µM, 30.03 µM): -40.9%

Cc1cncc(C(=O)N2CCO[C@H]3[C@H](OCCN(C)C)CC[C@@H]32)c1.O=C(O)C(F)(F)F.O=C(O)C(F)(F)F
Percent Effect (30.3 µM, […]): -21.9%

Cc1n[nH]c(C)c1C1COCCN1C(=O)c1cc(F)ccc1F (configuration not stated)
Percent Effect (30.3 µM, […]): -0.3197%

CNC(=O)CN1CC[C@H]2CN(C(=O)c3cccn3C)C[C@H]2C1.O=C(O)C(F)(F)F
Percent Effect (30.3 µM, […]): -42.42%

NC1CCCCN(Cc2cc(-c3ccccc3OC(F)(F)F)no2)C1 (configuration not stated)
Percent Effect (30 µM, 30.03 µM): 101.5%

N[C@@H]1CCN(Cc2cc(-c3ccccc3OC(F)(F)F)no2)C[C@H]1O
Percent Effect (30 µM, 30.03 µM): -20.57%

OC1COCCN(Cc2cc(-c3ccccc3OC(F)(F)F)no2)C1 (configuration not stated)
Percent Effect (30 µM, 30.03 µM): -31.26%

O=C(O)C(F)(F)F.O=C(O)C(F)(F)F.c1ccc(OCc2nnc3n2CCN(CC2CC2)C3)nc1
Percent Effect (30 µM, 30.03 µM): 16.25%

CC(C)Oc1ncccc1CNC(=O)N1CCC1
Percent Effect (30.3 µM, […]): -18.33%

COc1ccc(C)cc1CCNS(=O)(=O)c1ccc2c(c1)CCC(=O)N2
Percent Effect (30 µM, 30.03 µM): -47.2%

COc1ccc(C)cc1C(C)NS(=O)(=O)c1ccc2c(c1)CCC(=O)N2 (configuration not stated)
Percent Effect (30 µM, 30.03 µM): -36.95%

COc1ccc(C(C)NS(=O)(=O)c2ccc3c(c2)CCC(=O)N3)cc1F (configuration not stated)
Percent Effect (30 µM, 30.03 µM): 95.9%

CC(CN1CCOCC1)OC(=O)c1ccccc1Cl.Cl (configuration not stated)
Percent Effect (30 µM, 30.03 µM): -53.51%

CC(C)N(C)Cc1cnc2n1CCN(Cc1ccc(F)cc1)C2.O=C(O)C(F)(F)F.O=C(O)C(F)(F)F
Percent Effect (30.3 µM, […]): 5.253%

Cc1c(C(=O)N2CCN(C)CC2)n(C)c2ccc(Cl)cc12
Percent Effect (30.3 µM, […]): 12.9%

Cc1c(C(=O)N2CCN(c3ccccn3)CC2)n(C)c2ccc(Cl)cc12
Percent Effect (30.3 µM, […]): 79.78%

Cc1c(C(=O)N2CCN(c3ncccn3)CC2)n(C)c2ccc(Cl)cc12
Percent Effect (30.3 µM, […]): 36.3%

Cn1ccnc1CN1CCC2(CC1)Cc1ccccc1CNC2=O.O=C(O)C(F)(F)F
Percent Effect (30.3 µM, […]): -47.04%

CC(C)C(=O)NC(Cc1cc(N(C)C)nc(C2CC2)n1)c1ccccc1 (configuration not stated)
Percent Effect (30.3 µM, […]): 30.74%

CN(C)c1cc(CC(NC(=O)C2CC2)c2ccccc2)nc(C2CC2)n1 (configuration not stated)
Percent Effect (30.3 µM, […]): 52.69%

CCC(=O)NC(Cc1cc(N(C)C)nc(C2CC2)n1)c1ccccc1 (configuration not stated)
Percent Effect (30.3 µM, […]): 13.14%

CC(C)(C)CN1CC(COc2ccccc2)Oc2ccncc2S1(=O)=O (configuration not stated)
Percent Effect (30.3 µM, […]): -12.26%

O=C(O)C(F)(F)F.c1coc(CN2CCO[C@H]3[C@@H](OCC4CC4)CC[C@@H]32)c1
Percent Effect (30.3 µM, […]): -12.22%

Cc1nc(CN2CCN(C)C(=O)C23CCN(C(C)C)CC3)cs1.O=C(O)C(F)(F)F
Percent Effect (30.3 µM, […]): -9.175%

COCCOc1ccc(CNCC2CNc3cc(C)nn3C2)cn1 (configuration not stated)
Percent Effect (30.3 µM, […]): 6.502%

Fc1cccc(Oc2ccc(CNCC3CNc4ccnn4C3)cn2)c1 (configuration not stated)
Percent Effect (30 µM, 30.03 µM): 11.44%

Cc1cc2n(n1)CC(CNCc1ccc(Oc3ccccc3)nc1)CN2 (configuration not stated)
Percent Effect (30.3 µM, […]): 53.59%

Cc1ccc(CNCC2CNc3cc(C)nn3C2)cn1 (configuration not stated)
Percent Effect (30.3 µM, […]): -20.04%

c1ccc(Oc2ccc(CNCC3CNc4ccnn4C3)cn2)cc1 (configuration not stated)
Percent Effect (30.3 µM, […]): 59.34% | Percent Effect (10 mM, 10 mM as filed; unlikely as a test dose): -30.66%

COc1ccc(CNCC2CNc3cc(C)nn3C2)cn1 (configuration not stated)
Percent Effect (30.3 µM, […]): 11.94%

Cc1cc2n(n1)CC(CNCc1ccc(-n3cccn3)nc1)CN2 (configuration not stated)
Percent Effect (30 µM, 30.03 µM): -7.458%

c1cc(CNCC2CNc3ccnn3C2)cc(OC2CCCC2)n1 (configuration not stated)
Percent Effect (30.3 µM, […]): 16.86%

Fc1ccc(Oc2ccc(CNCC3CNc4ccnn4C3)cn2)cc1 (configuration not stated)
Percent Effect (30.3 µM, […]): 22.41% | Percent Effect (10 mM, 10 mM as filed; unlikely as a test dose): -33.28%

c1cc2n(n1)CC(CNCc1ccc(OC3CCCCC3)nc1)CN2 (configuration not stated)
Percent Effect (30 µM, 30.03 µM): 28.54%

Cc1cc2n(n1)CC(CNCc1ccc(OCC3CC3)nc1)CN2 (configuration not stated)
Percent Effect (30.3 µM, […]): 69.29% | Percent Effect (10 mM, 10 mM as filed; unlikely as a test dose): -5.536%

c1cc2n(n1)CC(CNCc1ccc(OC3CCCC3)nc1)CN2 (configuration not stated)
Percent Effect (30.3 µM, […]): 80.85% | Percent Effect (10 mM, 10 mM as filed; unlikely as a test dose): 9.3%
